Holding throughout (assay): NCI-60 one-dose screen, 48 h (100 = growth as untreated, 0 = no growth, -100 = all killed)
Conditions in all cases: 10 µM

The subject of experiment [1] is SN12C renal.
Experiment [2] relates to UO-31 renal.
Experiment [3] concerns TK-10 renal.
Experiment [4] deals with ACHN renal.
Experiment [5] concerns CAKI-1 renal.
The subject of experiment [6] is A498 renal.
Experiment [7] has as its system MOLT-4 leukemia.
For experiment [8], the system named is SR leukemia.
The subject of experiment [9] is RPMI-8226 leukemia.
Experiment [10] concerns OVCAR-8 ovarian.
In experiment [11] the test system is OVCAR-5 ovarian.
In experiment [12] the test system is OVCAR-4 ovarian.
Experiment [13] relates to SK-OV-3 ovarian.
Experiment [14] relates to OVCAR-3 ovarian.
Experiment [15] concerns HS 578T breast.
The subject of experiment [16] is NCI/ADR-RES ovarian.
For experiment [17], the system named is EKVX NSCLC.
The test system of experiment [18] is IGROV1 ovarian.
Experiment [19] deals with CCRF-CEM leukemia.

SMILES strings stand for the structures. This is part of a sample that, as a whole, favours compounds with a hit. Of some 83,000 tested, about 20% had one in any assay.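 Activity criterion: percent growth below 10, measured after cells in 96-well plates were exposed to a single compound concentration for 48 hours.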 Unmarked numbers belong to inactive results. The source made the active and inactive calls.

This passage reports growth results from PubChem BioAssay (NCI).

As for `CSc1ccc(-c2cc(-c3ccc(NC(=O)CCCN4CCCC4)cc3)nc(-c3ccc(NC(=O)CCCN4CCCC4)cc3)c2)cc1`, the growth in experiment [1] is 77.8%; in [2], 84.9%; in experiment [3] it was 73.8%; in experiment [4], 86.1%; in experiment [5] it was 83.6%; in experiment [6], 74.2%. In addition, the growth in experiment [7] is 4.93% (active); in experiment [8] it was 32.2%; in [9], 73.2%; in experiment [10] it was 76.4%; in experiment [11], 72.3%; in [12], 67.3%. Besides, the growth was 75.2% in [13], 63.4% in [14], 55% in experiment [15] and 95.5% in experiment [16].
Regarding `OC[C@H]1OC([S-])[C@H](O)[C@@H](O)[C@@H]1O.[Au+]` (stereo not given in full), the growth in [17] is 106%; in [1], 98.5%; in [3], 124%; in experiment [4], 105%; in experiment [5] it was 108%; in experiment [6] it was 174%. The growth in experiment [7] was 75.9%; in experiment [8] it was 41.7%; in experiment [9], 80.6%; in experiment [10], 104%; in [11], 129%; in experiment [12], 96.9%. Further, the growth in experiment [13] is 120%; in [18] it was 119%; in experiment [14] it was 128%; in [15], 73.3%; in experiment [16], 101%.
Regarding `COc1cc(N)c2ncccc2c1SC`, the growth in experiment [17] was 86%; in experiment [1], 105%; in [4] it was 104%; in [5], 99.2%; in experiment [19], 98.5%; in experiment [7], 101%. Moreover, the growth is 90.4% in experiment [8]; 100% in experiment [9]; 98.4% in experiment [10]; 101% in experiment [11]; 105% in [12]; 108% in experiment [13]. Besides, the values for the growth in experiment [14], in experiment [15] and in experiment [16] were 105%, 92.5% and 99.1%, respectively.
Regarding `CC(C)(C)c1ccc(S(=O)(=O)N[C@H]2CC[C@H]3[C@@H]4CCc5cc(O)ccc5[C@H]4CC[C@]23C)cc1`, the growth in experiment [1] is 28.4%; in [2], 25.1%; in experiment [3], 67.5%; in experiment [4], 35.2%; in experiment [5], 38.9%; in experiment [6] it was 33.6%. For the same compound, the growth in experiment [7] was 16.8%; in experiment [8], 20.5%; in experiment [9] it was 37.9%; in experiment [10], 50%; in experiment [11], 92.7%; in [12], 51.4%. For the same compound, the growth in experiment [13] was 87%; in experiment [18], 44.6%; in [14], 37.3%; in experiment [15], 63.1%; in experiment [16], 46.4%.
In the case of `C[C@@H](O)[C@H]1C(=O)N2C(C(=O)O)=C(SCCN=CN)C[C@H]12`, the growth in experiment [17] was 7.62% (active); in [1] it was 2.27% (active); in experiment [2], -50.4% (active); in experiment [3], -0.459% (active); in experiment [4], -30.6% (active); in experiment [5], -28.2% (active). Also, the growth in experiment [6] is -36.4% (active); in [19], 4.2% (active); in experiment [7], -13.9% (active); in experiment [8], -5.48% (active); in experiment [9], -3.62% (active); in experiment [10] it was -10.1% (active). For the same compound, the growth in [11] was 3.52% (active); in experiment [12], -2.15% (active); in experiment [13], 2.23% (active); in experiment [18] it was -5.16% (active); in experiment [14], -15% (active); in experiment [15], 24.3%. Also, the growth in [16] was -13.9% (active).
For the compound `CCCc1nc(C(C)(C)O)c(C(=O)O)n1Cc1ccc(-c2ccccc2-c2nn[nH]n2)cc1`, the growth in experiment [17] was 106%; in [1] it was 96.4%; in experiment [2] it was 84.6%; in experiment [3], 96.8%; in experiment [4], 93.5%; in [5], 92.6%. Moreover, the growth in experiment [6] is 80.2%; in experiment [19], 95.8%; in experiment [7], 107%; in [8], 85.9%; in experiment [9], 104%; in experiment [10], 91.7%. Also, the growth in experiment [11] is 104%; in [12], 100%; in experiment [13], 106%; in [18], 114%; in experiment [14], 117%; in [15], 102%. Moreover, the growth in experiment [16] is 105%.
With `c1ccc(CSc2ncccc2-c2nnc(SCCN3CCOCC3)o2)cc1`, the growth in experiment [17] was 108%; in experiment [1], 114%; in [2], 89.4%; in experiment [3], 118%; in experiment [4], 124%; in experiment [5], 100%. Further, the growth is 103% in [19]; 103% in [7]; 104% in [8]; 104% in experiment [9]; 109% in experiment [10]; 119% in experiment [11]. Further, the growth is 106% in experiment [12]; 109% in experiment [13]; 98.3% in [18]; 120% in experiment [14]; 133% in experiment [15]; 107% in [16].
As to `CO[C@H]1CC(O[C@@H]2/C(C)=C/C[C@@H]3C[C@@H](C[C@]4(C=C[C@H](C)[C@@H](C5CCCCC5)O4)O3)OC(=O)[C@@H]3C=C(C)[C@@H](O)[C@H]4OC/C(=C\C=C\[C@@H]2C)[C@]43O)O[C@@H](C)C1O[C@H]1C[C@H](OC)[C@@H](O)[C@H](C)O1` (stereo not given in full), the growth in experiment [17] is -94.3% (active); in experiment [1], -79.1% (active); in experiment [2] it was -98.4% (active); in [3], -85.5% (active); in experiment [4], -100% (active); in [5] it was -94.6% (active). In addition, the growth was -80.3% (active) in experiment [6]; -44.1% (active) in [19]; -58.2% (active) in [7]; -52.8% (active) in experiment [8]; -25.1% (active) in experiment [9]; -25.9% (active) in [10]. Moreover, the growth in experiment [11] is -65.3% (active); in experiment [12] it was -46.8% (active); in [13], -84.1% (active); in [18], -54.7% (active); in experiment [14], -96.9% (active); in experiment [15] it was -40.4% (active). Also, in experiment [16], the growth is -65.1% (active).
